PKA-R1A act – PKA-R1A complex activation; P00514+P68181; PKA-R1A dissociation, Cy5-IP20 fluorescence polarization; scaled: DMSO 0%, 113 µM cGMP 100%; activation, % at 11.4 µM; 340,000 compounds, 0.083% hits; AID 504707;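 active = percent activation above the mean of all tested compounds plus 3 SD, cut at about 19% in these data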;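 note: higher means more PKAc released from R1A so a rise in polarization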
TMEM16A inh – mouse TMEM16A channel inhibition, primary screen; 310,000 compounds, 1.2% hits; HEK293 TMEM16A/YFP iodide influx fluorescence, ionomycin; AID 588511; normalized B-score (activity score, 25-100; higher = stronger inhibition) at 10 µM; Q8BHY3;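 active = ratio plate-corrected score three or more library SD toward inhibition, starting fluorescence score within five deviations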;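 note: score derived from kinetic fluorescence span divided by baseline fluorescence per well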
Target sequence (Q8BHY3 whole entry, looked up): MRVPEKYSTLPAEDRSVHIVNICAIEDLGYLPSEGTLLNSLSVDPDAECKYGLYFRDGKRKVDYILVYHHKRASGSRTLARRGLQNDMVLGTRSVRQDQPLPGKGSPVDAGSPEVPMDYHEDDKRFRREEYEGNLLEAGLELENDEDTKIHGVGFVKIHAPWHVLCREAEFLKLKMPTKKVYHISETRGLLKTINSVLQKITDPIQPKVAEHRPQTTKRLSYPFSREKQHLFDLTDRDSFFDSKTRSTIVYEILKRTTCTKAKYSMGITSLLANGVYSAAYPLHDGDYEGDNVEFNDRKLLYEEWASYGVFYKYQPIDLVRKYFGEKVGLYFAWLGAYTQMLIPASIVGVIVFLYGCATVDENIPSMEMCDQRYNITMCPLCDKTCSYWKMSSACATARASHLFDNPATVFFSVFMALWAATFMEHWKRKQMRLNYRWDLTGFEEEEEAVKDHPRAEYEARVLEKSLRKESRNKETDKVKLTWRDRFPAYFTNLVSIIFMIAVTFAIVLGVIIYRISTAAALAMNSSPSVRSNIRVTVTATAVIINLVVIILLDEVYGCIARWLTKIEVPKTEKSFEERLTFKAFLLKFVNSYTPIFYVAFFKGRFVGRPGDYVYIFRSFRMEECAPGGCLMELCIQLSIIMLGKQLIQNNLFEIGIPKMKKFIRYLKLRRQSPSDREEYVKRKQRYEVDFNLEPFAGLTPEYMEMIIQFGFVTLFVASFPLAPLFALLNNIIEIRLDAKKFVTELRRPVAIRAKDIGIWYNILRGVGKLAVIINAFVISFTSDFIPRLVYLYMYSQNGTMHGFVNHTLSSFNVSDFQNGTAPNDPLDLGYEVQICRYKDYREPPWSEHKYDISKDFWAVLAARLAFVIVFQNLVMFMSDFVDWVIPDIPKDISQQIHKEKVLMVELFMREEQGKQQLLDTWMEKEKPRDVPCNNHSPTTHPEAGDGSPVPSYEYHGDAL
ANO1 activ – activates or potentiates the mouse TMEM16A chloride channel; AID 623877; B-score at 10 µM; Q8BHY3; HEK293 TMEM16A/YFP-H148Q/I152L, iodide quench fluorescence; hits give low values; 340,000 compounds, 0.3% hits;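 active = fluorescence-ratio B-score plate-corrected deviation score at least 3 library SD below zero, with starting fluorescence score within 5 deviations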;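 note: channel opened by trigger with iodide after compound preincubation; score built on the fluorescence ratio of max minus min over baseline; more negative score means more quench and so TMEM16A activation or potentiation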
PKA-R2B act – activators of human PKA-R2B complex. P22694+P31323. PKA-R2B holoenzyme dissociation, Cy5-IP20 fluorescence polarization; R2B truncated from residue 108, S112A mutant; 0% DMSO only, 100% 113 µM cGMP. activation, % at 11.4 µM. 340,000 compounds, 0.079% hits;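 active = activation above a cutoff set at the mean over all compounds plus 3 SD, cut at about 18% in these data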;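 note: higher means more holoenzyme dissociation and a rise in polarization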
CHT block – inhibits the human high affinity choline transporter; Q9GZV3; CHT-expressing cells, membrane potential dye, choline response; hits give low values; B-score at 10 µM; 310,000 compounds, 0.86% hits; AID 488975;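 active = B-score over 3 SD under the library average, and starting fluorescence ratio not unusually high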;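 note: choline stimulus applied at its EC90 after an EC20 pre-addition; B-score computed on integrated fluorescence ratio after choline addition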
CHT allo act – allosteric activators of human choline transporter CHT; CHT-expressing cells, membrane potential dye, choline EC20; hits give high values; LV-AA mutant CHT in HEK293 cells; B-score at 10 µM; 310,000 compounds, 0.49% hits; AID 488977;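 active = initial fluorescence not abnormally high and integrated response B-score, plate-corrected, over 3 SD above library mean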
Large screens that a line does not name were inactive. A selection: hits, their analogues and other compounds. The true share with any hit is near 2.5%.

O=C(Nc1cccc(C(F)(F)F)c1)N(Cc1ccc(Cl)cc1)CC(O)C(F)(F)F (centres undefined)	TMEM16A inh 100
COc1ccc(C(CNC(=O)c2ccc3c(c2)OCCO3)N(C)C)cc1 (centres undefined)	none
COc1ccccc1CNC(=O)c1ccc2nc(N3CCOCC3)sc2c1	none
O=C(O)C1CCCCC1C(=O)Nc1cc(C(F)(F)F)ccc1Cl (centres undefined)	none
COc1ccccc1NC(=O)CSc1nnnn1-c1ccc2c(c1)OCO2	ANO1 activ -7.5
Oc1cc2c(cc1O)C1c3ccc(O)c(O)c3OCC1(O)C2 (centres undefined)	ANO1 activ -12
Nc1c(N(Cc2ccco2)C(=O)c2ccccc2F)c(=O)[nH]c(=O)n1Cc1ccccc1	none (no result: TMEM16A inh, CHT block, CHT allo act)
Cc1ccc(NC(=O)C(C)N2CCN(C)CC2)cc1S(=O)(=O)N1CCOCC1 (centres undefined)	none (no result: TMEM16A inh, CHT block, CHT allo act)
CCOc1ccc(CNS(=O)(=O)c2c(C)nc3sccn3c2=O)cc1OC	none
Nc1ccc(Cl)c[n+]1Cc1cccc2cccnc12	none
Cc1cc(=O)[nH]c(N/N=C/c2c(C)nn(-c3ccccc3)c2Cl)n1	none
O=[N+]([O-])c1cc(S(=O)(=O)N2CCCCCC2)ccc1F	ANO1 activ -6.6
O=C(O)CN1C(=O)/C(=C\c2ccc(OC(=O)c3ccco3)cc2)SC1=S	ANO1 activ -5.9
COc1cccc(CNc2ccc([N+](=O)[O-])cc2Cl)c1O	TMEM16A inh 25
CC1C(=O)N(Cc2ccccc2F)c2ccccc2N1C(=O)c1c(F)cccc1F (centres undefined)	CHT block -5.12
COc1ccc(CCNC(=O)CSc2nc3ccsc3c(=O)n2CC2CCC(C(=O)O)CC2)cc1OC (centres undefined)	none
Cc1cc(C)c2c(=O)n(CC(=O)NCCCN3CCN(c4ccccc4F)CC3)sc2n1	TMEM16A inh 100 (no result: PKA-R1A act, ANO1 activ, PKA-R2B act)
CC1(C)CC[C@]2(C(=O)n3ccnc3)CC[C@]3(C)[C@H](C(=O)C=C4[C@@]5(C)C=C(C#N)C(=O)C(C)(C)[C@@H]5CC[C@]43C)[C@@H]2C1	ANO1 activ -15 (no result: TMEM16A inh, CHT block, CHT allo act)
CCC(C(=O)OCC(=O)NC1CCS(=O)(=O)C1)c1ccccc1 (centres undefined)	none
O=C(Nc1ncc(Br)s1)C(Cc1ccccc1)n1cccc1 (centres undefined)	TMEM16A inh 100
COc1ccc(Cl)cc1NC(=S)NCc1ccccn1	none
O=C1NN(c2ccccc2)C(=O)/C1=C\c1ccccc1OCC(=O)N1CCOCC1	TMEM16A inh 25
O=C(COC(=O)C1CCN(c2ccc(C(F)(F)F)cn2)CC1)Nc1ccc(Cl)cc1	none
COc1ccc(C(C)=O)cc1COC(=O)c1cc(C)oc1C	ANO1 activ -11
Cc1[nH]c2ccccc2c1C(O)CN1CCN(c2cccc(C(F)(F)F)c2)CC1 (centres undefined)	CHT block -8.74
O=C(NN1C(=O)/C(=C\c2ccc(O)c([N+](=O)[O-])c2)SC1=S)c1ccccc1Cl	ANO1 activ -5.5
O=[N+]([O-])c1cc([N+](=O)[O-])c(Oc2cc(Cl)cc(Cl)c2)cc1NN1CCCCC1	none
O=C1CCCC2=C1CC(C(=O)OCc1ccccc1)C(=O)N2Cc1ccccc1 (centres undefined)	none (no result: TMEM16A inh, ANO1 activ, CHT block, CHT allo act)
C=CCc1c(C)nc(C)nc1N/N=C/c1ccccc1O	TMEM16A inh 25
O=C(C/C=N/OCc1c(Cl)cccc1Cl)c1cnc(-c2ccccc2)s1	TMEM16A inh 100
Cc1ccc(C(=O)Nc2cccc(S(=O)(=O)N3CCCC3)c2)o1	none (no result: TMEM16A inh, CHT block, CHT allo act)
COCCSc1nnc(NC(=O)COC)s1	none
CCOC(=O)C(N=Nc1nn[nH]n1)C(C)=O (centres undefined)	none (no result: TMEM16A inh, ANO1 activ, CHT block, CHT allo act)
CN1CCN(CCCNc2c(C=O)c(=O)[nH]c3ccccc23)CC1	none
C(=N\Nc1nncc2ccccc12)/c1ccccc1	none
O=C(Nc1nnc(-c2cccs2)o1)c1cccc(Oc2ccccc2)c1	TMEM16A inh 25
COc1ccc(NC(=S)NC(=O)c2cncc(Br)c2)c(OC)c1	none
COc1cccc(NC(=O)c2cc3cccc(OC)c3o/c2=N\O)c1	CHT block -5.31 (no result: PKA-R1A act, ANO1 activ, PKA-R2B act)
COc1ccc(/C=C/C(=O)NC(=S)NN2CCCCC2c2cccnc2)cc1OC (centres undefined)	ANO1 activ -4.63
Cc1ccc(-c2ccc(/C=C3\C(=O)ON=C3c3ccccc3)o2)c([N+](=O)[O-])c1	TMEM16A inh 100, ANO1 activ -5.65
CCC(C)c1ccc(OCC(=O)Nc2ccc(CN3CCOCC3)cc2)cc1 (centres undefined)	none
Cc1cc(OC(C)C(=O)NCCN2CCOCC2)c2c(C)cc(=O)oc2c1 (centres undefined)	none
CC1CCN(c2nc3c(c(=O)[nH]c(=O)n3C)n2CCSc2ncccn2)CC1	none (no result: TMEM16A inh, CHT block, CHT allo act)
COc1ccc(NC(=O)NS(=O)(=O)c2ccc(C)cc2)cn1	ANO1 activ -7.53
Cc1cc(C(=O)COC(=O)c2ccc(O)cc2)c(C)n1-c1ccccc1F	ANO1 activ -28.9
NCCCn1c(C(=O)c2cc(Cl)c(N)c(Cl)c2)c2ccc([N+](=O)[O-])cc2[n+]1[O-]	CHT block -5.5
O=c1c2ccccc2nnn1CSc1nc2ccccc2[nH]1	ANO1 activ -7.6
CC1(C(=O)CSc2nc3ccccc3s2)CCC(=O)O1 (centres undefined)	TMEM16A inh 100
COc1ccccc1NS(=O)(=O)c1cc(C(=O)NCCC(C)C)ccc1F	ANO1 activ -9.5
O=C1C=C(/C=C/C2C=CC=CC2)C[C@@H](c2ccc(Cl)cc2)C1 (some centres undefined)	ANO1 activ -9.8 (no result: TMEM16A inh, CHT block, CHT allo act)
Cc1c(Cc2ccc3c(c2)OCO3)sc(NC(=O)c2ccc3ccccc3c2)c1C(N)=O	CHT block -6.58 (no result: PKA-R1A act, ANO1 activ, PKA-R2B act)
CC(NC1=CC(=O)c2cccnc2C1=O)C(O)c1ccccc1 (centres undefined)	none (no result: TMEM16A inh, CHT block, CHT allo act)
COc1cccc(/C=N/Nc2snc(SC)c2C#N)c1O	TMEM16A inh 100
COc1cc(Cl)c(C)cc1NC(=O)CSc1cc(Cl)ccc1Cl	TMEM16A inh 100
N#CC1=C(SCC(=O)NC23CC4CC(CC(C4)C2)C3)NC(=O)C(C#N)C12CCCCC2 (centres undefined)	TMEM16A inh 100
COc1ccc(S(=O)(=O)N2CCCCCC2)cc1NC(=O)CCCOc1ccccc1	none (no result: TMEM16A inh, CHT block, CHT allo act)
CCCCNC(=O)CCC(=O)Nc1ccc2nc(N3CCOCC3)cc(C)c2c1	none
CCC1CCCCN1C(=O)c1cc(COc2ccc3ncccc3c2)on1 (centres undefined)	TMEM16A inh 25
CC(C)c1ccc2[nH]c3nc(SCC(=O)N4CCOCC4)nnc3c2c1	none
